Results published in ChEMBL document CHEMBL3988442, “University of Dundee, Small-Polar-MMV Screening Library” (2021).
Hit rate of the full screen: of about 38,000 compounds, about 1,200 (3.2%) showed an effect of 50% or more. The median lay at about -58%. For the sample, strong results were picked, then their nearest neighbours and some compounds at random.

Each compound was assayed on Plasmodium falciparum (assay: Calibr Malaria Delayed Death Assay SOP). Details: concentration 4.99e-06 (unit not given; other assays of the set use mol/L).
Format: functional, organism-based
Set-up: scale not given: in the data most compounds retested in dose-response had high values

Compound	Percent Effect [%]
CN(C)C(=O)CCS(=O)(=O)Cc1cc(Cl)c2c(c1)OCO2	-99.04
Cl.Cl.Cn1cnc2c(N3CCCC3)nc(C3CCNCC3)cc21	-34.14
COc1ccc(S(=O)(=O)N2C[C@@H]3CN(C)CCO[C@@H]3C2)cc1	58.7
Cc1ccc(CCN[C@@H]2c3ccccc3C3(CCNCC3)[C@H]2O)s1	87.27
Cl.Cl.O[C@@H]1C[C@@](CNCc2ccc(Cl)cc2)(COc2cccnc2)C[C@@H]1O	70.01
CNS(=O)(=O)c1cccc(C(C)NCc2ccc(F)c(F)c2)c1 (stereo unspecified)	8.659
c1ccc2oc(CN3CCCCC3Cn3cncn3)nc2c1 (stereo unspecified)	-88.89
CCOc1cc(CN(C)CCCO)ccc1OC(F)F	-85.19
CN(C)c1ccc(C(=O)N2CCN(Cc3cscn3)CC2)cc1F	-147.3
Cc1nn(C)cc1-c1ccnc(N2CCCN(CC(C)C)CC2)n1	-23.38
CNc1nc2c(s1)C(c1cccc(F)c1F)CC(=O)N2 (stereo unspecified)	-75.94
Cc1cc(CN2CCN(C(=O)C(C(C)C)n3cncn3)CC2)on1 (stereo unspecified)	-30.78
Cc1cccc2c1OCCCC2NCc1nnc2n1CCCCC2 (stereo unspecified)	-75.07
CCCn1cc(CNCC(c2ccc(C)s2)N2CCOCC2)cn1 (stereo unspecified)	54.23
Cc1nc(CCNC(=O)NCC(c2ccco2)N(C)C)cs1 (stereo unspecified)	-71.79
CC(C)n1nnnc1-c1ccc(NC(=O)N(C)CCN(C)C)cc1F	-66.24
NC(=O)N1CCCC(C(=O)NCc2ccccc2OC(F)(F)F)C1 (stereo unspecified)	-135.5
CC(C)C(=O)NCCC(=O)N1CCN(c2ccccn2)CC1	-182.3
Cc1noc([C@@H]2CCO[C@@H]3CCN(Cc4nccs4)C[C@@H]32)n1	-49.2
COCC(=O)N1CCCN(Cc2cc(C(C)C)no2)CC1	-33.31
Cc1noc(CN(C)C2CCCN(Cc3noc(C4CC4)n3)C2)n1 (stereo unspecified)	-141.9
Nc1ncc(C(=O)N2CCN(c3nccs3)CC2)cc1Cl	-61.47
CC(C)n1ccnc1C1CCN(C(=O)c2cc[nH]n2)CC1	-87.6
O=C(c1cscn1)N1CCCCC1c1nc2cc(F)ccc2[nH]1 (stereo unspecified)	-66.74

Compound	Percent Effect [%]
O=C(c1cc(Cl)c2c(c1)OCO2)N1CCN(c2cnccn2)CC1	-89.48
COCc1ncc(CN(CCN(C)C)Cc2ccc(C)s2)cn1	1.94
CCN(Cc1ccc(S(C)(=O)=O)cc1)Cc1nc(COC)no1	-129.1
CCCc1cc(N2CCC(Cc3cccc(C(N)=O)c3)C2)nc(C)n1 (stereo unspecified)	-73.24
Cn1cnc(S(=O)(=O)N2CC3(CCN(c4ccccc4)C3)C2)c1.O=C(O)C(F)(F)F	1.109
COc1cccn(CC(=O)N(C)Cc2ccoc2)c1=O	-45.98
c1cnn(C2CN(c3nc(-c4ccncc4)nc4c3CCC4)C2)c1	-81.86
CCN1CCCC(C)(C(=O)NCc2nccn2Cc2ccccc2)C1 (stereo unspecified)	29.31
COCCN1CCc2nc(SCc3ccc(F)cc3)[nH]c(=O)c2C1	-62.28
OCCN1CCC(F)(F)C2(CCN(c3cccnc3)C2)C1 (stereo unspecified)	-53.32
Cl.Nc1cccnc1N1CCCCCC1	-85.39
COC(=O)NCCC(=O)NCC1(c2cccc(Cl)c2)CC1	-27.72
CS(=O)(=O)c1ccc(CN2CCCCC2c2cccc(F)c2)cc1 (stereo unspecified)	-43.63
CN(C)C(=O)N1CCN(CCn2nc3ccccn3c2=O)CC1	-59.88
CN1Cc2cc(F)ccc2N(CC(C)(C)O)CCC1=O	-102.4
CC1CCN(C(=O)C2CCN(c3ccc(Cl)cc3C#N)CC2)CC1	59.54
Cc1nnc(C2CCN(C(=O)c3ccsc3)CC2)s1	-17.33
Cc1cc(-c2cnn(CCNC(=O)Cc3ccccn3)c2C2CC2)on1	-41.77
COc1cc(N2C[C@H]3CCC[C@@H](CN4CCOCC4)[C@H]3C2)ncn1.O=C(O)C(F)(F)F	-88.21
CCC(CC)CN1CCN(CC(=O)Nc2cccc3nsnc23)CC1	-38.36
O=C(COc1coc(CN2CCCC2)cc1=O)Nc1cc(Cl)ccc1Cl	79.74
CCCNc1ccc(C(=O)NCCc2ccc(Cl)cc2)cn1	-35.94
N#Cc1cnc2c(F)cc(F)cc2c1NC1CCN(CC(N)=O)CC1	-21.61
CC1CCCCN1c1nc2c(c(=O)[nH]1)CCN(Cc1ccccc1F)C2 (stereo unspecified)	13.92

Compound	Percent Effect [%]
FC1(F)CCN(Cc2ccncc2)CC12CCN(c1cccnc1)C2.O=C(O)C(F)(F)F.O=C(O)C(F)(F)F.O=C(O)C(F)(F)F (stereo unspecified)	15.13
COc1ccc2[nH]cc(-c3ccnc(NC4CCCC4)n3)c2c1	56.79
Cc1cnc(CN(C)C2CCN(Cc3nc4c(F)cccc4[nH]3)C2)o1 (stereo unspecified)	-76.29
COc1cccc(Cl)c1-c1cc(CN)ccc1F	65.68
CN(Cc1cccnc1)[C@@H]1CN(c2ncc(F)cn2)[C@@H]2CCCO[C@H]12	-11.41
O=C(c1scc2c1OCCO2)N1CCOC(Cc2cccc(F)c2)C1 (stereo unspecified)	-44.17
O=C(c1cnn(-c2ccccc2Cl)c1)N1CCN(CCO)CC1	-76.86
NC(=O)c1cccnc1N1C[C@@H]2CC[C@H](C1)N(Cc1ccccn1)C2=O	-36.76
CO[C@H]1CCN(Cc2cnn(C)c2)[C@@H]2CN(Cc3ccncc3)C[C@H]12.O=C(O)C(F)(F)F.O=C(O)C(F)(F)F.O=C(O)C(F)(F)F	-72.72
COc1ccc(CN2C[C@@H]3COC[C@H](N4CCN(C)CC4)[C@@H]3C2)cc1.O=C(O)C(F)(F)F.O=C(O)C(F)(F)F.O=C(O)C(F)(F)F	39.43
COC1CCN(CCNC(=O)NC(C)c2cccc(Cl)c2)CC1 (stereo unspecified)	23.1
Cc1ccc(C)c(-n2ncc(C(=O)NCC3COC(C)(C)O3)c2N)c1 (stereo unspecified)	-97.45
O=C(NC1CCc2cc(Cl)ccc21)C1CCN(C(=O)C2CC2)CC1 (stereo unspecified)	-26.17
CCc1ccccc1OCCN(C)C(=O)CCN1CCCO1	-98.11
CC(C)OCCCNC(=O)CN1C=Nc2ccccc2S1(=O)=O	-92.03
CC1c2ncc(CNC(=O)C3CC3)n2CCN1Cc1ccccn1.O=C(O)C(F)(F)F.O=C(O)C(F)(F)F (stereo unspecified)	-38.32
COCC(O)CN1CCC(=O)N(CC(=O)C(C)(C)C)Cc2ccccc21 (stereo unspecified)	3.723
Cc1cc(C)cc(CN2C[C@H]3COC[C@H](N4CCN(C)CC4)[C@H]3C2)c1.O=C(O)C(F)(F)F.O=C(O)C(F)(F)F.O=C(O)C(F)(F)F	93.63
CC(=O)N1CCC(C(=O)NCCc2c[nH]c3cc(C)ccc23)CC1	-74.03
Cc1cc(CN2C[C@H]3CCC[C@@]3(COCc3csc(C)n3)C2)no1.O=C(O)C(F)(F)F	11.53
CN(C)CCNC(=O)c1ccn(-c2ccc3ccccn23)n1.O=C(O)C(F)(F)F	83.48
COCCN(CC1CCCN(C2Cc3ccccc3C2)C1)C(=O)COC (stereo unspecified)	37.76
CN(CCO)CC1COCCN1C(=O)C1(c2cccs2)CCCC1.O=CO (stereo unspecified)	45.51
Fc1ccc(CN2CCO[C@H]3[C@H](OCC4CCCC4)CC[C@@H]32)cc1.O=C(O)C(F)(F)F	-74.43

Compound	Percent Effect [%]
CC(CNC(=O)C1(c2ccc(F)cc2)CC1)CN1CCCC1=O (stereo unspecified)	8.838
Cn1c(N2CCOCC2)nc2cc(C(=O)N3CC(O)CO3)ccc21 (stereo unspecified)	-166.7
CCCn1ncc(CN2C[C@@H]3CCCN3C[C@H]2Cc2ccccc2)c1C	55.8
O=C(C1CCC1)N1CC[C@@H]2CN(Cc3cccnc3)S(=O)(=O)[C@@H]2CC1	-57.62
COC(=O)c1cccc(C(=O)NCc2ccc3c(c2)CCCN3C)c1	-12.04
Cc1[nH]ncc1C(C)NCc1ccc(F)cc1 (stereo unspecified)	-52.77
CN1CCN(C(=O)C2CN(Cc3cc4ccccc4o3)CCN2)CC1 (stereo unspecified)	-105.5
Cc1ccc(C2CN(CCCC#N)CCO2)c(C)c1 (stereo unspecified)	-121.1
Cc1nn(CC(=O)N2CCC3(CN(C)C(=O)O3)C2)c(=O)c2ccccc12 (stereo unspecified)	-0.9093
Cc1cc(N2Cc3cnn(CCO)c3C2)nc(-c2ccccc2O)n1	-189
CCC(C)N(Cc1ccc(C)cc1)Cc1c[nH]c(C)n1 (stereo unspecified)	77.78
CN(C)CCN(Cc1ccc(Cl)cc1)C(=O)c1cnccn1	32.67
CNCc1nc(-c2ccc3c(c2)OCO3)c[nH]1.Cl.Cl	-83.48
O=C(c1cccc2c1OCO2)N1CCCC(n2ccnc2)C1 (stereo unspecified)	-40.58
Clc1ccc(C2(CNC3=NCCN3)CC2)cc1.I	82.97
c1cnnc(N2CCCC2CNc2ncnc3c2CCC3)c1 (stereo unspecified)	-141.7
CCCC1CCCN(Cc2csc(-c3cnn(C)c3)n2)CC1 (stereo unspecified)	52.75
CC(C)[C@H]1CN(C2Cc3ccccc3C2)C[C@@H]1NS(C)(=O)=O	31.34
CCCN(CCC)c1ncc(S(=O)(=O)c2ccc(OC)cc2)c(N)n1	66.8
COCCC1COC2(CCN(C(=O)c3cccn3C)CC2)C1 (stereo unspecified)	-157.5
CCCC1(CNCc2ncc[nH]2)CCC1	24.35
CC(=O)NCCN1CCC(c2cccs2)CC1	2.442
O=C(c1scc2c1OCCO2)N1CCOC(CCc2ccccc2)C1 (stereo unspecified)	88.31
COc1cc(CNC(C)c2ccc(F)c(F)c2)cc2c1OCCO2.O=C(O)C(=O)O (stereo unspecified)	-10.9
